{"source": "PubChem BioAssay (Tox21)", "note": "Activity calls are given as the source filed them. Where a call stands in place of a potency, no number is given. Calls come from the whole dose curve."}
{"molecular_target": "Acetylcholinesterase (Homo sapiens) (UniProt P22303)", "sequence (P22303 whole entry, looked up)": "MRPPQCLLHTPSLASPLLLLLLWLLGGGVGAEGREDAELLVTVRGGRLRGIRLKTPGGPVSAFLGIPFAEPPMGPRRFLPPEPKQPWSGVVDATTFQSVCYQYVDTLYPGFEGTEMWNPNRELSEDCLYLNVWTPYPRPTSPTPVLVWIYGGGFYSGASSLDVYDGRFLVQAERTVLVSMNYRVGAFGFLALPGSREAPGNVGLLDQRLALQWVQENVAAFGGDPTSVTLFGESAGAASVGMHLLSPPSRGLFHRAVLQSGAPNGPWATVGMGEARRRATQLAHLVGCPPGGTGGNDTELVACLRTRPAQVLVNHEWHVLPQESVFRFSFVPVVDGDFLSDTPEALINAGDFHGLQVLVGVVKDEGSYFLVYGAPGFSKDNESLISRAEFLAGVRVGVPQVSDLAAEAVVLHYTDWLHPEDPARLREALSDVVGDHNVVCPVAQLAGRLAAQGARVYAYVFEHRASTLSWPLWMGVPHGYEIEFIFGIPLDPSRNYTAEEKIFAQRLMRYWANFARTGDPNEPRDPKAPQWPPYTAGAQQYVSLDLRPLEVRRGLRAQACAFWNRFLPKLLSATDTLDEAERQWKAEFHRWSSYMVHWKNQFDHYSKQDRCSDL", "test": "Acetylcholinesterase (AChE) small molecule antagonists: enzyme-based qHTS assay with human liver microsomes (AID 1347399); note: nearly all actives have a fitted effect of over 60% in size", "conditions": "Potency: qHTS inhibition; outcome: qHTS inhibition; series mostly up to 115 µM", "procedure,_shortened": "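Recombinant human AChE (50 mU/mL in the enzyme mix) and human liver microsomes (0.25 mg/mL final) were preincubated with compound and NADPH (0.25 mg/mL final) for 30 min at 37 C. Acetylthiocholine/DTNB was then added; thiocholine was read colorimetrically after 10 min at room temperature.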"}
{"smiles": "CN(C)c1ccncc1", "Potency": "inactive"}
{"smiles": "CS(=O)(=O)CCNCc1ccc(-c2ccc3ncnc(Nc4ccc(OCc5cccc(F)c5)c(Cl)c4)c3c2)o1", "Potency": "inactive"}
{"smiles": "O=P(O)(OCc1ccccc1)OCc1ccccc1", "Potency": "inactive"}
{"smiles": "CCOC(=O)COc1ccc2c(C)c(CCN(CC)CC)c(=O)oc2c1Cl", "Potency": "inactive"}
{"smiles": "O=CCCCC=O", "Potency": "inactive"}
{"smiles": "O=C(O)CNC(=O)c1ccc(CO)o1", "Potency": "inactive"}
{"smiles": "CCN=C1C=CC(=C(c2ccc(N(CC)CC)cc2)c2ccc(N(CC)CC)cc2)c2ccccc21", "Potency": "inactive"}
{"smiles": "CO[C@H]1O[C@H](CO)[C@@H](O)[C@H](O)[C@H]1O", "Potency": "inactive"}
{"smiles": "CC(=O)Oc1c(C)c(C)c2c(c1C)CC[C@@](C)(CCC[C@H](C)CCC[C@H](C)CCCC(C)C)O2", "Potency": "inactive"}
{"smiles": "CC(=O)Nc1ccc(S(=O)(=O)Nc2ccc([N+](=O)[O-])cc2)cc1", "Potency": "inactive"}
{"smiles": "CC(C)(C)N", "Potency": "inactive"}
{"smiles": "CO[Si](OC)(OC)c1ccccc1", "Potency": "inactive"}
{"smiles": "C=C1[C@H]2CC[C@@H]3[C@H]2C(C)(C)CCC[C@]13C", "Potency": "inactive"}
{"smiles": "OC[C@H]1O[C@@H](OCCc2ccc(O)cc2)[C@H](O)[C@@H](O)[C@@H]1O", "Potency": "inactive"}
{"smiles": "CC(C)CCCCCCOC(=O)c1ccc(C(=O)OCCCCCCC(C)C)c(C(=O)OCCCCCCC(C)C)c1", "Potency": "inactive"}
{"smiles": "CCc1nc(N)nc(N)c1-c1ccc(Cl)cc1", "Potency": "inactive"}
{"smiles": "CC1(C)SC(C)(C)SC(C)(C)S1", "Potency": "inactive"}
{"smiles": "CN1CCc2cccc3c2[C@H]1Cc1ccc(O)c(O)c1-3", "Potency": "inactive"}
{"smiles": "CC(C)(C)CCCCCCOC(=O)c1ccccc1C(=O)OCCCCCCC(C)(C)C", "Potency": "inactive"}
{"smiles": "C[Si](C)(C)O[Si](C)(C)C", "Potency": "inactive"}
{"smiles": "Cc1c(O)cccc1O", "Potency": "inactive"}
{"smiles": "CCOc1ccc(N=Nc2ccc(/C=C/c3ccc(N=Nc4ccc(OCC)cc4)cc3S(=O)(=O)O)c(S(=O)(=O)O)c2)cc1", "Potency": "inactive"}
{"smiles": "C/C=C(\\C)C(C)=O", "Potency": "inactive"}
{"smiles": "NC(=O)c1ncn([C@@H]2O[C@H](CO)[C@@H](O)[C@H]2O)n1", "Potency": "inactive"}
{"smiles": "OC1CCCc2ccccc21", "note": "(stereo not given)", "Potency": "inactive"}
{"smiles": "NC(=O)NNC(N)=O", "Potency": "inactive"}
{"smiles": "CC1=CC(=O)CC(C)(C)C1", "Potency": "inactive"}
{"smiles": "Cc1cccc(C(C)(C)C)c1O", "Potency": "inactive"}
{"smiles": "CCCc1c(OCCCOc2ccc(OCC(=O)O)cc2)ccc(C(C)=O)c1O", "Potency": "inactive"}
{"smiles": "CCN[C@H]1C[C@H](C)S(=O)(=O)c2sc(S(N)(=O)=O)cc21", "Potency": "inactive"}
{"smiles": "CCN1CCCC1CN", "note": "(stereo not given)", "Potency": "inactive"}
{"smiles": "CCO[Si](CC)(OCC)OCC", "Potency": "inactive"}
{"smiles": "C[C@@H]1CC(=O)NN=C1c1ccc(NN=C(C#N)C#N)cc1", "Potency": "inactive"}
{"smiles": "Cc1ccc([N+](=O)[O-])c(N)c1", "Potency": "inactive"}
{"smiles": "CCOC(=O)CC1(C)OCC(C)O1", "note": "(stereo not given)", "Potency": "inactive"}
{"smiles": "O=C(O)c1c(Cl)ccc(Cl)c1Cl", "Potency": "inactive"}
{"smiles": "c1ccc2c(c1)Cc1ccccc1-2", "Potency": "inactive"}
{"smiles": "Nc1ccc(C(=O)N2CC3CC(CN(Cc4ccccc4)C3)C2)cc1", "Potency": "inactive"}
{"smiles": "O=C(O)c1ccc(S(=O)(=O)N(Cl)Cl)cc1", "Potency": "inactive"}
{"smiles": "CC1=C(/C=C/C(C)=C/C=C/C(C)=C/C(=O)Nc2ccc(O)cc2)C(C)(C)CCC1", "Potency": "inactive"}
